# TDP1 cell noCPT: qHTS for Inhibitors of human tyrosyl-DNA phosphodiesterase 1 (TDP1): qHTS in cells in absence of CPT | DT40 Tdp1-/- hTDP1 cells, no CPT, ATP luminescence, 48 h | Potency, µM (series often up to 46.2 µM), hits mostly inhibitors | 420,000 tested, 15% active; note: nearly all actives have a fitted effect of over 55% in size
#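 Chicken DT40 Tdp1-/- cells stably complemented with human TDP1 were seeded at 400 cells/well with DMSO in place of 20 nM camptothecin. After compound pinning, cells grew at least 48 hr at 37 °C; viability read by CellTiter-Glo luminescence.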
# HT1080 IDH1KD tx: HT-1080 IDH1 knockdown cell toxicity (counter line) | HT-1080 IDH1 knockdown viability, ATP luminescence, 48 h | Potency, µM (titrated, usually from 46.1 µM), hits mostly cytotoxic | 360,000 tested, 2% active | AID 686971
#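 IDH1KD HT-1080 cells, 750/well, RPMI + 5% FBS; compound pinned after 2 h settling; 48 h, 37 °C; CellTiter-Glo luminescence; % activity normalised to DMSO and no-cell wells; curves fitted, classed by r2 and efficacy.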
# IL-1B inflam inh: blocks inflammasome-driven IL-1 beta release | THP-1 LPS/ATP IL-1B secretion, AlphaLISA, 16 h; active compounds read low | activity change, % at 57.5 µM | 360,000 tested, 4.7% active | AID 743279; in the data active = activity change below about -50%; inconclusive = mostly about -30% to -49%
#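 THP-1 cells pretreated 1 hr with compounds (up to 57.5 uM final), then stimulated with LPS (250 ng/mL final) plus ATP (1.25 mM final); secreted IL-1B measured by AlphaLISA after 16 hr, decreased signal indicating inhibition.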
# HT1080NT lethal: kills 2HG-producing HT-1080-NT fibrosarcoma cells | HT-1080-NT fibrosarcoma viability, CellTiter-Glo ATP luminescence, 48 h | Potency, µM (doses to about 46.1 µM), most hits filed as cytotoxic | 360,000 tested, 1.6% active | AID 686970;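 note: NT is the 2HG producing partner of a matched IDH1 knockdown line; nearly all actives have a fitted effect of over 55% in size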
#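 Compounds were tested in concentration-response format on HT-1080-NT cells for 48 hours at 37 degrees C. Cell viability came from CellTiter-Glo luminescence; curves were classified by r2, response magnitude and activity.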
# DT40 TDP1 CPT: DT40-hTDP1 cell growth loss with CPT. Potency, µM (titrated, usually from 46.2 µM), hits mostly inhibitors. chicken DT40 Tdp1-/-;hTDP1 cells + 20 nM CPT, ATP luminescence, 48 h. 420,000 tested, 12% active; note: nearly all actives have a fitted effect of over 55% in size
#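 Chicken DT40 Tdp1-/- cells complemented with human TDP1, 400 cells/well, exposed to compounds plus 20 nM camptothecin for at least 48 h at 37 C; viability read as ATP content by CellTiter-Glo luminescence.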
# Numbers stand for hits; i = inactive; ? = inconclusive; nt = not tested or not shown; [ ] = dose if it differs, or a comment. Sampled rows, rich in hits. Any-hit rate of the full collection: about 19%. Unless noted, calls come from the whole dose curve; as a rule, active = well fitted curve in the direction sought with a large enough effect; inconclusive = small, poorly fitted or top-dose-only effect, or another doubt; inactive = no such curve, though single readings can be large; an effect the other way counts as inactive or inconclusive.
SMILES,TDP1 cell noCPT,HT1080 IDH1KD tx,IL-1B inflam inh,HT1080NT lethal,DT40 TDP1 CPT
C=C1CCC2[C@](C)(CO)[C@H](O)CC[C@@]2(C)[C@@H]1C/C=C1\C(=O)OC[C@H]1O (stereo partly drawn),4.6µM,i,-88,i,3.7µM
COc1cccc(-c2cccc(NC(=O)C3CCN(Cc4ccc(C)o4)CC3)c2)c1,?,i,i,i,i
C/C=C/C1=CC(=O)C[C@H](c2ccc(F)cc2)C1,?,i,?,i,?
O=C(O)C1CCCN(S(=O)(=O)Cc2ccccc2)C1 (stereo not drawn),i,i,i,i,i
Cc1ccc(-c2csc(=Nc3ccccc3)n2Cc2ccc3c(c2)OCO3)cc1,9.2µM,nt,nt,nt,15µM
COC(=O)C1CCCN1S(=O)(=O)c1ccccc1NC(=O)c1cc(OC)c(OC)c(OC)c1 (stereo not drawn),i,i,i,i,15µM
CC(=O)Nc1ccc(N2C(=O)c3ccc(C(=O)Nc4nnc(SCc5ccc(F)cc5)s4)cc3C2=O)cc1,?,i,i,i,i
Cn1c(=O)c2c(-c3ccccc3)n3c(c2n(C)c1=O)C(c1ccc([N+](=O)[O-])cc1)Nc1ccccc1-3 (stereo not drawn),15µM,nt,nt,nt,16µM
COc1ccc(N(C(=O)c2snc(C(N)=O)c2N)C(C(=O)NCc2ccccc2)c2ccc(O)cc2)cc1 (stereo not drawn),23µM,i,i,i,?
O=C1CCSC2(C(=O)N(Cc3ccccc3)c3ccccc32)N1c1ccccc1 (stereo not drawn),15µM,nt,nt,nt,9.2µM
Cc1cc(C(=O)CN2CCCC(C)C2)c(C)n1-c1ccc(F)cc1 (stereo not drawn),?,i,i,i,i
CCC(NC(=O)CCc1nnc(-c2cc(C)on2)o1)C12CC3CC(CC(C3)C1)C2 (stereo not drawn),16µM,i,i,i,21µM
CC1(C)NC(=O)N(CC(=O)OCC(=O)NC(=O)c2ccccc2)C1=O,i,i,i,i,i
CCSC1=C(C#N)C(c2ccc(C)s2)CC(=O)N1 (stereo not drawn),i,i,i,i,i
O=c1cc(O)c2c([nH]1)CCC2,i,nt,nt,nt,i
Cc1ccc(-n2nnc3c(SCC(=O)NCC4CCCO4)ncnc32)cc1 (stereo not drawn),12µM,i,-56,i,21µM
CCOc1ccccc1OCC(=O)NC1CCCCC1,i,i,i,i,i
COc1ccccc1N(C(=O)CCl)c1cn(C(C)=O)c2ccccc12,4.6µM,7.3µM,-60,1.5µM,4.6µM
CCOc1ccc(S(=O)(=O)N2CCN(C(=O)c3cc4ccccc4o3)CC2)cc1,21µM,i,?,i,21µM
CC(C)C[C@H](NC(=O)c1[nH]cnc1C(=O)Nc1ccc(CNC(=O)OC(C)(C)C)cc1)C(=O)OCc1ccccc1,15µM,i,i,?,?
Cc1ccc(-n2ncc(C(=O)N3CCN(c4ccccn4)CC3)c2C2CCN(C(=O)OC(C)(C)C)CC2)cc1C,i,nt,nt,nt,i
CC1(C)OC(=O)C2(Cc3ccccc3N3CCC(c4ccccc4)CC32)C(=O)O1 (stereo not drawn),i,nt,nt,nt,i
CCOC(=O)/C=C/S(=O)(=O)c1ccc(NC(C)=O)cc1,2.1µM,?,-95,?,1.3µM
CN(C)CCNC(=S)Nc1ccc(Br)cc1,i,i,i,i,i
COCCn1c(SCc2csc(-c3ccccc3)n2)nc2ccccc21,18µM,i,?,?,16µM
SMILES,TDP1 cell noCPT,HT1080 IDH1KD tx,IL-1B inflam inh,HT1080NT lethal,DT40 TDP1 CPT
Fc1cccc(NC(=S)NCc2ccccc2Cl)c1,i,?,?,?,?
O=C(Nc1ccncc1)c1ccc(-c2ccccc2)cc1,2.9µM,i,i,i,3.3µM
CC(=O)c1cccc(NS(=O)(=O)c2ccc(C(=O)Nc3ccccc3)cc2)c1,12µM,?,i,i,18µM
CCOc1ccccc1NC(=O)c1cnc(NS(=O)(=O)c2ccccc2)nc1,?,i,i,i,i
CCOC(=O)c1c(NC(=O)CC2SC(N)=NC2=O)sc2c1CCC(C)C2 (stereo not drawn),i,i,-52,i,i
CC1CCC(C(C)C)C(OCC(O)C[N+]2(C)CCCCC2)C1 (stereo not drawn),11.6µM,i,i,i,?
NC(=O)c1cccc(-c2ccnc3c2CC(C(=O)NCc2ccco2)O3)c1 (stereo not drawn),2.9µM,4.1µM,i,?,3.7µM
O=C(OCc1ccccc1F)c1ccc(-c2nnn(Cc3ccccc3)n2)cc1,i,nt,nt,nt,?
O=C(O)CN1C2=NCCCN2c2ccccc21,i,i,i,i,i
Cc1nn(-c2ccccc2)c2c1N(CC(=O)N1CCN(c3ccc(F)cc3)CC1)C(=O)CS2,21µM,nt,nt,nt,?
CC(=O)Nc1ccccc1-c1nnc(SCc2ccccc2Cl)[nH]c1=O,i,i,i,i,i
CC1=NN(C(N)=S)C(=O)C1N=Nc1ccccc1O (stereo not drawn),i,i,i,i,i
CCCOC(=O)c1cccc(NC(=O)C(C)(C)C)c1,?,i,i,i,?
COc1cccc2sc(N(CCCN(C)C)C(=O)c3ccc(S(=O)(=O)N4CCc5ccccc5C4)cc3)nc12,10µM,?,-97,?,15µM
CCOC(=O)[C@H]1[C@H]2COc3ccc(C)cc3[C@@H]2N2C(=O)c3ccc(Cl)cc3NC(=O)[C@@]12C,?,i,i,i,?
O=S(=O)(c1ccc(SCc2ccccc2F)nc1)N1CCCC1,i,i,i,i[9.24 µM],i
CC(=O)Nc1ccc(S(=O)(=O)N2CCCC(C(=O)N3CCN(c4ccccc4)CC3)C2)cc1 (stereo not drawn),21µM,i,i,i,23µM
COc1ccc(CCNC(=O)C2CC3Cn4c(nc5ccccc54)C3N2C)cc1 (stereo not drawn),i,i,i,i,i
CCn1cc(C(=O)OCC(=O)Nc2cc(Cl)ccc2C)c(=O)c2ccc(C)nc21,i,nt,nt,nt,i
Cc1cc2c(s1)c1cnn(CC(=O)N3CCOCC3)c(=O)c1n2C,i,nt,nt,nt,i
CCN1CCN(C(c2cccs2)C(C)NC(=S)Nc2cc(C)ccc2C)CC1 (stereo not drawn),i,i,i,i,?
Cc1cccc(-c2nn3c(=O)cc(CN4CCN(S(=O)(=O)c5ccc(Cl)cc5)CC4)nc3s2)c1,16µM,nt,nt,nt,i
Cc1ccc(/C=C/C(=O)O)cc1S(=O)(=O)NC1CCS(=O)(=O)C1 (stereo not drawn),i,i,i,i,i
Cn1c(=S)n(CCC(=O)O)c2ccccc21,i,i,i,i,i
COc1ccc(CCNC(=O)c2cc(-c3ccc(C)cc3O)n[nH]2)cc1OC,21µM,?,i,?,?

# Screening results deposited in PubChem BioAssay by National Center for Advancing Translational Sciences (NCATS).
